In PubChem BioAssay (EPA / NIEHS):
Records with an inconclusive call do not appear. Some compounds were tested as several samples or in several runs, with calls that do not always agree. Calls of active or inactive are those of the source. Rule for the calls: active = hit-call score of the fitted dose curve at least 0.9, where 1 is the maximum; inconclusive = response in the unintended direction; inactive = score below 0.9.

molecular target: human Thyroid hormone Receptor alpha (TRa), THRA (gene 7067) (UniProt P10827); experiment: ATG_hTRa_XSP2: Attagene TRANS-FACTORIAL Multi-Species (XSP2) HepG2 Assay for human Thyroid hormone Receptor alpha (TRa) (AID 2283838)
Experimental: ATG_XSP2_multi-species_TRANS is a cell-based, multiplexed assay created by modifying the existing Attagene TRANS-FACTORIAL system to include a panel of nuclear receptors from some or all the following species: human (Homo sapiens), mouse (Mus musculus), frog (Xenopus laevis), zebrafish (Danio rerio), chicken (Gallus gallus), and turtle (Chrysemys picta). The ECOTOX-FACTORIAL format uses HepG2, a human liver cell line, with measurements taken at 24 hours after chemical dosing in a 24-well plate. Xsp2 included 3 nM 6-alpha-fluorotestosterone and 1.5 nM norgestrel to stimulate the androgen receptor.ATG_hTRa_XSP2 is one of 29 assay components measured or calculated from the ATG_XSP2_multi-species_TRANS assay. It is designed to make measurements of mRNA induction, a form of inducible reporter, as detected with fluorescence intensity signals by Reverse transcription polymerase chain reaction (RT-PCR) and Capillary electrophoresis technology.The assay endpoint ATG_hTRa_XSP2 was analyzed in the positive analysis fitting direction relative to DMSO as the negative control and baseline of activity. Using a type of inducible reporter, measures of mRNA for gain-of-signal activity can be used to understand the reporter gene at the transcription factor-level as they relate to the gene TR. Furthermore, this assay endpoint can be referred to as a primary readout, because this assay has produced multiple assay endpoints where this one serves a reporter gene function. To generalize the intended target to other relatable targets, this assay endpoint is annotated to the nuclear receptor intended target family, where the subfamily is non-steroidal.
Human liver HepG2 cells are transiently transfected with multiple reporter transcription units (MRTUs) in 6-well plates using FuGene 6 reagent (Roche; 3 ml FuGene/1 mg DNA). The MRTU constructs are regulated by a cis-regulating element (promoter). […] A major difference between the CIS and TRANS system is that in CIS activities of endogenous TFs are measured, whereas the TRANS assay evaluates changes in activities of exogenous, chimeric NR-Gal4 proteins. […] At the end of 24 hour incubation, total RNA was isolated using TriZol reagent (Invitrogen). The isolated RNA is then reverse-transcribed using oligo(dT) primer and Mo-MLV reverse transcriptase (Invitrogen) with DNAse I (Ambion) treatment for 30 min. The one-tenth of the produced cDNA was amplified by PCR using Taq DNA polymerase (Invitrogen) and two reporter sequence-specific primers. The PCR products were fluorescently labeled by primer extension with 6-arboxyfluorescein (6-FAM) 5'-labeled reporter sequence-specific primer (2 min at 95 C, 20 s at 68 C and 10 min at 72 C) and these products were digested with 5U of HpaI (New England Biolabs) for 2h at 37 C. The fragments were purified using Qiaquick PCR columns (Qiagen), analyzed on an ABI 3130xL genetic analyzer (Applied Biosystems) with peak positions identified by using a set of X-rhodamine (ROX)-labeled MapMarker1000 molecular weight standards (BioVentures). The raw capillary electrophoresis data was processed using Attagraph software (Attagene).

Sequence of human Thyroid hormone Receptor alpha (TRa), THRA (gene 7067) (P10827 whole entry, looked up): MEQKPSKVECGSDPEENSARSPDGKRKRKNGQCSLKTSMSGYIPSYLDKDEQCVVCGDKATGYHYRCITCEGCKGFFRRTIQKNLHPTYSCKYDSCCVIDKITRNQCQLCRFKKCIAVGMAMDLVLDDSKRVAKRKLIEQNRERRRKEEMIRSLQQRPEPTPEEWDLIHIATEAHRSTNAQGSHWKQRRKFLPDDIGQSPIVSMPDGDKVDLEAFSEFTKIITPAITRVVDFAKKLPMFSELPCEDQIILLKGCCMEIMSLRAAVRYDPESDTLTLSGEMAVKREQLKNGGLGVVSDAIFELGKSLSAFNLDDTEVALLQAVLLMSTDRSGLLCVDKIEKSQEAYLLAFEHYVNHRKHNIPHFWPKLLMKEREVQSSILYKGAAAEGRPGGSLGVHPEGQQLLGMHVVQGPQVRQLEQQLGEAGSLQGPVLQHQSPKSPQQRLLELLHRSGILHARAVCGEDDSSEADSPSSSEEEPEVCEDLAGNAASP

SMILES | outcome | AC50
CC1(C)CCC(=Cc2ccc(Cl)cc2)C1(O)Cn1cncn1 (stereo not given) | inactive | 
COP(=S)(OC)Oc1ccc([N+](=O)[O-])c(C)c1 | inactive | 
C=C(C)CN(CC)c1c([N+](=O)[O-])cc(C(F)(F)F)cc1[N+](=O)[O-] | inactive | 
N#Cc1c[nH]cc1-c1cccc2c1OC(F)(F)O2 | inactive | 100 µM (active)
CC(C)NC(=O)N1CC(=O)N(c2cc(Cl)cc(Cl)c2)C1=O | inactive | 
CC1(C)C(C=C(Cl)Cl)C1C(=O)OC(C#N)c1cccc(Oc2ccccc2)c1 (stereo not given) | inactive | 
Cc1c(COC(=O)[C@@H]2[C@H](/C=C(\Cl)C(F)(F)F)C2(C)C)cccc1-c1ccccc1 | inactive | 
COP(=S)(OC)SCn1nnc2ccccc2c1=O | inactive | 
CCN(CC)C(=O)C(C)Oc1cccc2ccccc12 (stereo not given) | inactive | 
